EPAC2 antagonist: EPAC2 (human) antagonism | actives 0.18% (n = 360,000) | Potency, µM (doses to about 114 µM), for the others: at the top dose activity, negative = inhibition, actives largely listed as inhibitors | EPAC2 GEF exchange of Rap1B-BODIPY-GDP, fluorescence; note: % is set by controls: 0 for no effect and ±100 for the full control effect; nearly all actives have a fitted effect of over 45% in size
EPAC1 ag: agonists of human EPAC1; actives 0.073% (n = 360,000); Potency, µM (highest dose often 154 µM), for the others: at the top dose activation, actives largely listed as activators; EPAC1 agonist qHTS, biochemical assay; response scale: 100% = response to 6.5 mM cAMP; note: nearly all actives have a fitted effect of over 60% in size
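Nucleotide exchange assay: 100 nM EPAC1 with 250 nM Rap1B loaded with BODIPY-GDP and 50 uM GDP, room temperature. Fluorescence (480/540 nm) read every 5 min for 30 min; signal change normalized to 6.5 mM cAMP as full agonist.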
USP1-UAF1 inh: inhibitors of human USP1/UAF1 deubiquitinase; O94782; recombinant USP1/UAF1, Ub-Rhodamine cleavage fluorescence; Potency, µM (titrated, usually from 57.1 µM), inactives show at the top dose activity change, negative = inhibition, usual class: inhibitors; actives 0.23% (n = 390,000); AID 743255; note: % is set by controls: 0 for no effect and ±100 for the full control effect; nearly all actives have a fitted effect of over 60% in size
Target sequence (O94782 whole entry, looked up): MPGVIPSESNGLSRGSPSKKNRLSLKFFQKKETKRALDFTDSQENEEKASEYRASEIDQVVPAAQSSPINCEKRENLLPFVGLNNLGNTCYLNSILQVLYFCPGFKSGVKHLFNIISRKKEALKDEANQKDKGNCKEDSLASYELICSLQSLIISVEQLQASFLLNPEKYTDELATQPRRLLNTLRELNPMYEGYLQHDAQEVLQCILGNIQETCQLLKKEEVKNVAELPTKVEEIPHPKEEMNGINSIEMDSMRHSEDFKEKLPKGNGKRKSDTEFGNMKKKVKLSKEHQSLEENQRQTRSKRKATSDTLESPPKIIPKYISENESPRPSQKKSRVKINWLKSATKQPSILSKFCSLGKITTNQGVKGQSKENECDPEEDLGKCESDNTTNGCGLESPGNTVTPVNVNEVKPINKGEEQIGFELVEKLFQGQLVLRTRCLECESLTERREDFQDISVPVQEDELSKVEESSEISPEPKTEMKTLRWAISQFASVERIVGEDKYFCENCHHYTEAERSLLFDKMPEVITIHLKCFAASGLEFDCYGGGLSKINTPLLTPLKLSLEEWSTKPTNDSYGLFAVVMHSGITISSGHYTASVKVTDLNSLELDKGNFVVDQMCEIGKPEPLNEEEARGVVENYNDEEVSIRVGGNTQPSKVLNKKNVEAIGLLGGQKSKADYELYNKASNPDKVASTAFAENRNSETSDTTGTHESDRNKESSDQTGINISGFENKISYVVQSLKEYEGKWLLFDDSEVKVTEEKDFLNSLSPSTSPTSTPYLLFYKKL
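1 nM enzyme complex + cpd, 15 min RT; start with Ub-Rho 150nM final; kinetic fluorescence ex 480/em 540, 6 reads q60 s. Buffer 50mM HEPES pH 7.8, 0.5mM EDTA, 0.1 mg/ml BSA, 1mM TCEP, 0.01% Tween-20.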
EPAC1 antag: antagonists of human EPAC1. EPAC1 GEF assay, Rap1b-BODIPY-GDP exchange fluorescence. Potency, µM (top dose mostly 115 µM), inactives show top-dose activity change, negative = inhibition, hits mostly inhibitors. actives 0.14% (n = 360,000). O95398. AID 720709;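 note: plate controls were vehicle for no effect and positive control for full effect; nearly all actives have a fitted effect of over 50% in size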
USP2a inh: blocks human ubiquitin-specific protease USP2a | Potency, µM (doses to about 38.3 µM), for inactives: top-dose activity change, negative = inhibition, actives largely listed as inhibitors | actives 0.01% (n = 330,000) | USP2 core, Ub-CHOP2 coupled fluorogenic reporter, 485/531 | AID 463254;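 note: plate controls were DMSO wells for no effect and full inhibition by NEM control for full effect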
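USP2 core (10nM final) preincubated 30min RT with compound in 20mM Tris-HCl pH 8.0, 2mM CaCl2, 2mM beta-mercaptoethanol, 0.05% CHAPS; 25nM Ub-CHOP2 plus 25nM reporter substrate added, fluorescence (Ex485/Em531) read after 60min.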
EPAC2 agonist: agonists of human EPAC2 (RAPGEF4); Q8WZA2; EPAC2 activation, biochemical qHTS; response scale: 100% = 6.5 mM cAMP response; Potency, µM (doses to about 154 µM), inactives show at the top dose activation, usual class: activators; actives 0.079% (n = 360,000); note: nearly all actives have a fitted effect of over 50% in size
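Compounds were added across a concentration range to EPAC2 (100 nM), RAP1B-BODIPY-GDP (250 nM) and GDP (50 uM). After 5 min at room temperature, fluorescence was recorded at 5-min intervals for 30 min.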
* hit, by the source's call. An excerpt weighted towards active compounds, which were near 0.44% of everything screened. Calls come from the whole dose curve; as a rule, active = well fitted curve in the direction sought with a large enough effect; inconclusive = small, poorly fitted or top-dose-only effect, or another doubt; inactive = no such curve, though single readings can be large; an effect the other way counts as inactive or inconclusive. Potency is the fitted concentration of half-maximal effect.

How did FC(F)(F)C1=Nc2cccc3cccc(c23)N1 do in these assays?
EPAC2 antagonist: -1.4%; EPAC1 ag: -26.2%; USP1-UAF1 inh: inconclusive; EPAC1 antag: inconclusive; USP2a inh: 10µM*; EPAC2 agonist: -3.3%

How did CCOC(=O)N1CCN(c2nc(C(F)(F)F)nc3c(C)cc(C)cc23)CC1 do in these assays?
EPAC2 antagonist: -19.9%; EPAC1 ag: -0.7%; USP1-UAF1 inh: -16.2%; EPAC1 antag: -12.2%; EPAC2 agonist: 9.0%

Results for CN(C)c1ccc(/C=C2\SC(=O)N(CC(O)Cn3c4ccccc4c4ccccc43)C2=O)cc1 (stereo not given) ?
EPAC2 antagonist: 46.0%; EPAC1 ag: inconclusive; USP1-UAF1 inh: 12.6µM*; EPAC1 antag: 87.4%; USP2a inh: 11.0%; EPAC2 agonist: 21.8%

Results for Cc1ccc2nc(/C(C#N)=C/c3ccc(-c4ccccc4C(=O)O)o3)[nH]c2c1 ?
EPAC2 antagonist: 4.5%; EPAC1 ag: 24.3%; USP1-UAF1 inh: 31.6µM*; EPAC1 antag: 1.5%; USP2a inh: 9.4%; EPAC2 agonist: 17.1%

What do the screens show for `Cc1ccc(O)c(NC(=O)CSc2n[nH]c(-c3ccccc3)n2)c1`?
EPAC2 antagonist: -1.0%; EPAC1 ag: 9.9%; USP1-UAF1 inh: -22.9%; EPAC1 antag: 11.9%; USP2a inh: -0.1%; EPAC2 agonist: 3.7%

How did COc1cc(NC(=O)CC2C(=O)OCCN2Cc2ccccc2)cc(OC)c1 (stereo not given) do in these assays?
USP1-UAF1 inh: 5.0%

What do the screens show for `Cc1ccc(NC2CNC(=O)NC2=O)cc1C` (stereo not given)?
EPAC2 antagonist: 25.3%; EPAC1 ag: -9.4%; USP1-UAF1 inh: 1.1%; EPAC1 antag: 8.1%; EPAC2 agonist: 2.0%

How did COc1ccc(NC(=O)N(C)C[C@H]2Oc3ccc(NC(=O)CCC(F)(F)F)cc3C(=O)N([C@H](C)CO)C[C@@H]2C)cc1 do in these assays?
EPAC2 antagonist: 2.5%; EPAC1 ag: 3.0%; USP1-UAF1 inh: -24.0%; EPAC1 antag: 22.9%; USP2a inh: -6.2%; EPAC2 agonist: -0.2%

What do the screens show for `CC1=C(c2ccc(C)c(C)c2)S(=O)(=O)N(Cc2ccc(C(=O)Nc3cc(F)ccc3F)cc2)C1=O`?
USP1-UAF1 inh: 18.5%

Results for CCn1c2ccccc2c2cc(NC(=O)c3ccc(=O)oc3)ccc21 ?
EPAC2 antagonist: 24.7%; EPAC1 ag: 18.8%; USP1-UAF1 inh: inconclusive; EPAC1 antag: 11.6%; USP2a inh: 12.5%; EPAC2 agonist: 100µM*

Results for O=C(CSc1nnc(-c2ccccc2Cl)o1)N1CCCc2ccccc21 ?
USP1-UAF1 inh: -16.5%

Results for CCc1cccc(NC(=O)c2cnc(SC)nc2-c2ccccc2)c1 ?
USP1-UAF1 inh: -15.3%

What do the screens show for `CCOC(=O)c1ccc2c(c1)C1C=CCC1C(C(=O)O)N2` (stereo not given)?
USP2a inh: -0.2%

How did C[C@@H]1CC=C[C@@H]2[C@H]1C(=O)N(Cc1ccccc1)[C@H]2c1cccc(Br)c1 do in these assays?
EPAC2 antagonist: -5.7%; EPAC1 ag: -2.5%; USP1-UAF1 inh: -13.4%; EPAC1 antag: -0.4%; USP2a inh: 2.8%; EPAC2 agonist: 1.5%

Results for Cc1cccc(C(C)C)c1NC(=O)c1ccc2c(c1)CCN2S(C)(=O)=O ?
USP1-UAF1 inh: -19.6%

How did CN1/C(=C\C=C2/C(=O)Oc3ccccc3C2=O)C(C)(C)c2ccccc21 do in these assays?
EPAC2 antagonist: inactive; EPAC1 ag: 79.4µM*; USP1-UAF1 inh: inconclusive; EPAC1 antag: inactive; USP2a inh: inconclusive; EPAC2 agonist: 79.4µM*

Results for COc1cc(NC(=O)Nc2nnc(N3CCCCCC3)s2)cc(OC)c1 ?
USP1-UAF1 inh: -23.3%

What do the screens show for `Cc1cc(C(=O)Nc2ccon2)c(C)o1`?
EPAC2 antagonist: 8.4%; EPAC1 ag: -7.5%; USP1-UAF1 inh: -4.8%; EPAC1 antag: 50.1µM*; USP2a inh: -1.0%; EPAC2 agonist: 2.8%

How did O=C(O)COc1ccccc1/C=N/NC(=O)CSc1nnc(SCc2ccc(Cl)cc2)s1 do in these assays?
EPAC2 antagonist: -15.0%; EPAC1 ag: -0.2%; USP1-UAF1 inh: -19.8%; EPAC1 antag: 10.5%; USP2a inh: 2.1%; EPAC2 agonist: -1.5%

How did Cn1c(Cc2cccs2)nnc1SCc1nc2ccccc2[nH]1 do in these assays?
EPAC2 antagonist: 13.5%; EPAC1 ag: -4.7%; USP1-UAF1 inh: -20.4%; EPAC1 antag: 3.6%; USP2a inh: -0.3%; EPAC2 agonist: 10µM*

Results for COc1ccc(C=NNc2ccc([N+](=O)[O-])cc2S(=O)(=O)Nc2ccccc2C(=O)O)cc1OC ?
EPAC2 antagonist: -20.4%; EPAC1 ag: -10.2%; USP1-UAF1 inh: -10.7%; EPAC1 antag: 50.1µM*; USP2a inh: 1.7%; EPAC2 agonist: -7.8%

How did CCOc1ccc(N(C(=O)CC(C)C)S(=O)(=O)c2ccc3c(c2)oc(=O)n3C)cc1 do in these assays?
USP1-UAF1 inh: -31.9%

What do the screens show for `CCOC(=O)c1c(CN(C)C)n(C)c2c(O)c(N=NC(N)=O)c3ccc(Br)cc3c12`?
EPAC2 antagonist: 0.1%; EPAC1 ag: 2.0%; USP1-UAF1 inh: 35.5µM*; EPAC1 antag: 3.4%; USP2a inh: -1.1%; EPAC2 agonist: -0.6%

What do the screens show for `CN=c1scc(-c2ccccc2F)n1/N=C/c1ccc(O)c(O)c1O`?
EPAC2 antagonist: 0.9%; EPAC1 ag: 11.3%; USP1-UAF1 inh: -14.2%; EPAC1 antag: inconclusive; USP2a inh: 12.6µM*; EPAC2 agonist: 10.5%

Results for CC1CN(C(=O)CCC(=O)NCc2ccccc2)c2ccccc2S1 (stereo not given) ?
EPAC2 antagonist: 50.1µM*; EPAC1 ag: -0.2%; USP1-UAF1 inh: -24.5%; EPAC1 antag: 9.7%; USP2a inh: -0.8%; EPAC2 agonist: 14.2%

Results for Cc1ccc(NC2=C(NCCO)C(=O)c3ccccc3C2=O)cc1 ?
EPAC2 antagonist: inconclusive; EPAC1 ag: -3.7%; USP1-UAF1 inh: 14.1µM*; EPAC1 antag: -28.5%; USP2a inh: -0.9%; EPAC2 agonist: -4.9%

What do the screens show for `Cc1ccc(OCC(=O)Nc2ccc(S(=O)(=O)Nc3cc(C)nc(C)n3)cc2)c(Br)c1`?
USP1-UAF1 inh: -27.3%

Results for Nc1ccc2c(S(=O)(=O)O)cccc2c1S(=O)(=O)O ?
EPAC2 antagonist: 56.2µM*; EPAC1 ag: -2.5%; USP1-UAF1 inh: inconclusive; EPAC1 antag: -17.7%; EPAC2 agonist: -1.3%

Results for CN1C(=CC=C2C=C(I)C(=O)C(I)=C2)C(C)(C)c2ccccc21 ?
EPAC2 antagonist: 20.6%; EPAC1 ag: 9.5%; USP1-UAF1 inh: -22.3%; EPAC1 antag: -9.4%; USP2a inh: -0.6%; EPAC2 agonist: 1.4%

Results for CN(C)C(=O)c1ccc(S(=O)(=O)NCc2ccccc2Cl)s1 ?
USP1-UAF1 inh: -18.8%

Results for N=C1C(c2nc3ccccc3c(=O)[nH]2)=C(O)CN1CCO ?
EPAC2 antagonist: 5.9%; EPAC1 ag: 3.0%; USP1-UAF1 inh: -3.0%; EPAC1 antag: -0.2%; USP2a inh: 2.9%; EPAC2 agonist: -0.2%
